Experimental data as given in PubChem BioAssay (EPA / NIEHS).
Where “and” joins values, the source holds several entries; their conditions need not be identical. Identical values can stand only once. Records with an inconclusive call do not appear. More than one record can exist for a structure, and the calls need not agree. Calls of active or inactive are those of the source. Rule for the calls, unless noted: active = hit-call score of the fitted dose curve at least 0.9, where 1 is the maximum; inactive = score below 0.9.

How the values were obtained:
[1] = molecular target: Retinoic acid receptor RXR-alpha (Homo sapiens) (UniProt P19793); assay: ATG_RXRa_TRANS: Attagene TRANS-FACTORIAL HepG2 Assay for human Retinoid X Receptor alpha (RXRa) (AID 2283012; active = hit-call score of the fitted dose curve at least 0.9, where 1 is the maximum)
Sequence of Retinoic acid receptor RXR-alpha (Homo sapiens) (P19793 whole entry, looked up, the tested form may be a part): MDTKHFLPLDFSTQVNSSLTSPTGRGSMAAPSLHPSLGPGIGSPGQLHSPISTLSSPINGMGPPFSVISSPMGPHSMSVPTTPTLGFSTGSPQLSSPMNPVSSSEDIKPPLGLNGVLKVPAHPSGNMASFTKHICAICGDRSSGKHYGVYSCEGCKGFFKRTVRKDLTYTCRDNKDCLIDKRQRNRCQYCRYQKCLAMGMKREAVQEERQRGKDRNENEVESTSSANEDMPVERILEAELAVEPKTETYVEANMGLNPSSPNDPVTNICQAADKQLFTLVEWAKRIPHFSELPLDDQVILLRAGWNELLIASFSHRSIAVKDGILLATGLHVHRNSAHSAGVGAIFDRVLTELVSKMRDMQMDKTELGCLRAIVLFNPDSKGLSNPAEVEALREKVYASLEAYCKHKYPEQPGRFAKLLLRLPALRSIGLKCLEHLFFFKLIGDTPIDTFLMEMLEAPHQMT
In short: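 Read-out: fluorescent reporter-transcript fragments quantified by capillary electrophoresis after RT-PCR. Transiently transfected HepG2 cells carrying GAL4-UAS reporters and NR-GAL4 chimeras were exposed to chemical for 24 h; activity scored as increase over DMSO.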

[2] = molecular target: human Retinoid X Receptor beta (RXRb), RXRB (gene 6257) (UniProt P28702); assay: ATG_RXRb_TRANS: Attagene TRANS-FACTORIAL HepG2 Assay for human Retinoid X Receptor beta (RXRb) (AID 2283013; active = hit-call score of the fitted dose curve at least 0.9, where 1 is the maximum)
Sequence of human Retinoid X Receptor beta (RXRb), RXRB (gene 6257) (P28702 whole entry, looked up, the tested form may be a part): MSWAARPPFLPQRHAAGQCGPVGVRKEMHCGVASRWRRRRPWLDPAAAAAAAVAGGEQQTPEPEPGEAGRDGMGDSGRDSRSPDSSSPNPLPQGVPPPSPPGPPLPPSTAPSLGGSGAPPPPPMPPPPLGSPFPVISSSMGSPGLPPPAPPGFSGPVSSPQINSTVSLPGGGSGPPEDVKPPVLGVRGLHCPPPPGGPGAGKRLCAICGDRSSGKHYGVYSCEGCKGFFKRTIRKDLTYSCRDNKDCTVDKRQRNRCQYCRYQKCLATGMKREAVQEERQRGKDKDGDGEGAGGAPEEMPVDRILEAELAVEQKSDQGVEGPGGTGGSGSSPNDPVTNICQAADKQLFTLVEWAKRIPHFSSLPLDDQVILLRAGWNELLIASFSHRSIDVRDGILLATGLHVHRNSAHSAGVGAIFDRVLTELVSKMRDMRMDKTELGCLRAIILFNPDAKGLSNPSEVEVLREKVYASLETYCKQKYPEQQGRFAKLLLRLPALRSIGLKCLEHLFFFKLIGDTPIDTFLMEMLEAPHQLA
In short: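 Read-out: reporter mRNA induction via RT-PCR plus capillary electrophoresis fluorescence, analysed as signal increase relative to DMSO. Cells were human HepG2, transiently transfected with GAL4-UAS reporter constructs and chimeric receptor-Gal4 fusions, dosed for 24 h.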

[3] = molecular target: human Thyroid Receptor alpha (THRa1), THRA (gene 7067) (UniProt P10827); assay: ATG_THRa1_TRANS: Attagene TRANS-FACTORIAL HepG2 Assay for human Thyroid Receptor alpha (THRa1) (AID 2283014; active = hit-call score of the fitted dose curve at least 0.9, where 1 is the maximum)
Sequence of human Thyroid Receptor alpha (THRa1), THRA (gene 7067) (P10827 whole entry, looked up, the tested form may be a part): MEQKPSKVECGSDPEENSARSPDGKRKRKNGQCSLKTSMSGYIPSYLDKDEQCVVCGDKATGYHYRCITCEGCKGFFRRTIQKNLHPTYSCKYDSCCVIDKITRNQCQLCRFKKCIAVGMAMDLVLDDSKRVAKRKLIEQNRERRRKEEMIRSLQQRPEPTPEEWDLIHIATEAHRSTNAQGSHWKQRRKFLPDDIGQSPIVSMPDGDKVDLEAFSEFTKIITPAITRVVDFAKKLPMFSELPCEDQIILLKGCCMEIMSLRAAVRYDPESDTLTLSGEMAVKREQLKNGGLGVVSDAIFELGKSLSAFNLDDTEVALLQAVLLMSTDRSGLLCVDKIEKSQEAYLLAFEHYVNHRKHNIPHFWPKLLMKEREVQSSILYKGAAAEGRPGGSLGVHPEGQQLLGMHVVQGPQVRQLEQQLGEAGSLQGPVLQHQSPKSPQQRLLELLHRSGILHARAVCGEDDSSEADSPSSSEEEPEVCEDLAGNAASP
In short: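 Measured here is mRNA from a GAL4-UAS reporter in transfected HepG2 cells carrying a Gal4-fused receptor, 24 h post-dose. DMSO served as negative control and baseline.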

[4] = molecular target: human Vitamin D Receptor (VDR), VDR (gene 7421) (UniProt P11473); assay: ATG_VDR_TRANS: Attagene TRANS-FACTORIAL HepG2 Assay for human Vitamin D Receptor (VDR) (AID 2283022; active = hit-call score of the fitted dose curve at least 0.9, where 1 is the maximum)
Sequence of human Vitamin D Receptor (VDR), VDR (gene 7421) (P11473 whole entry, looked up): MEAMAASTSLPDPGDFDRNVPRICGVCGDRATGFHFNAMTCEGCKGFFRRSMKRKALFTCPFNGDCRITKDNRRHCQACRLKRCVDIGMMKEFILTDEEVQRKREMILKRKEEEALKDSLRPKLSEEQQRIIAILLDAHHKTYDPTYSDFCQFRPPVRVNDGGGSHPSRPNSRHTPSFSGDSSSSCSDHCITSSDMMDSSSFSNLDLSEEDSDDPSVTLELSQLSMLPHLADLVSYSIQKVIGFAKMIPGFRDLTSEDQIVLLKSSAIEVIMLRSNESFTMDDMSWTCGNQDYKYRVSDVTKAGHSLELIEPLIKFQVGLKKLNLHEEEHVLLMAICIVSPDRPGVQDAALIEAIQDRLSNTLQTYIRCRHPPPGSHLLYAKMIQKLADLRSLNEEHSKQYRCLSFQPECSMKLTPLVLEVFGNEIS
In short: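 Multiplexed TRANS reporter in HepG2; 24 h treatment; reporter mRNA by RT-PCR plus capillary electrophoresis; upregulation scored relative to DMSO.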

[5] = read-out: E-selectin (Homo sapiens) (UniProt P16581); assay: BSK_3C_Eselectin: BioMAP Diversity Plus: 3C Assay for Eselectin Biomarker Activity (AID 2283015); conditions: primary human endothelial cells (HUVEC); actives raise or lower the signal
In short: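 Endpoint derived by bidirectional fitting against DMSO vehicle; signal is ELISA-detected E-selectin from primary HUVEC at 24 h post-dosing, with parallel SRB staining (0.1% SRB, 560 nm) flagging cytotoxicity.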

[6] = read-out: Interleukin-1 alpha (IL1a), IL1A (gene 3552); assay: BSK_BE3C_IL1a: BioMAP Diversity Plus: BE3C Assay for Interleukin-1 alpha (IL1a) Biomarker Activity (AID 2283016); conditions: primary human bronchial epithelial cells; actives raise or lower the signal
In short: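 ELISA read-out of IL-1a from human lung bronchial epithelial primary cells, 24 h post-dose. Gain or loss of signal fitted relative to DMSO negative control.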

[7] = read-out: Monocyte Chemoattractant Protein-1 (MCP1), CCL2 (gene 6347); assay: BSK_3C_MCP1: BioMAP Diversity Plus: 3C Assay for Monocyte Chemoattractant Protein-1 (MCP1) Biomarker Activity (AID 2283017); conditions: primary human endothelial cells (HUVEC); actives raise or lower the signal
In short: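 Using human vascular primary endothelium, researchers measured MCP-1 by ELISA 24 h after treatment, with DMSO serving as negative control for bidirectional fitting.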

[8] = read-out: Monocyte Chemoattractant Protein-1 (MCP1), CCL2 (gene 6347); assay: BSK_4H_MCP1: BioMAP Diversity Plus: 4H Assay for Monocyte Chemoattractant Protein-1 (MCP1) Biomarker Activity (AID 2283018); conditions: primary human endothelial cells (HUVEC); actives raise or lower the signal
In short: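 HUVEC primary cells, 24 h post-dose, MCP-1 by ELISA. Gain or loss of signal fitted bidirectionally vs DMSO baseline. Cytotoxicity: SRB stain (0.1% after 10% TCA fixation), read 560 nm, parallel cultures.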

[9] = read-out: Human Leukocyte Antigen - DR isotype (HLADR), HLA-DRA (gene 3122); assay: BSK_3C_HLADR: BioMAP Diversity Plus: 3C Assay for Human Leukocyte Antigen - DR isotype (HLADR) Biomarker Activity (AID 2283019); conditions: primary human endothelial cells (HUVEC); actives raise or lower the signal
In short: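 Compound added to primary HUVEC cultures, 24 h incubation, then HLA-DR determined by ELISA; endpoint derived by bidirectional fitting relative to DMSO negative control.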

[10] = read-out: Interleukin-8 (IL8), CXCL8 (gene 3576); assay: BSK_3C_IL8: BioMAP Diversity Plus: 3C Assay for Interleukin-8 (IL8) Biomarker Activity (AID 2283020); conditions: primary human endothelial cells (HUVEC); actives raise or lower the signal
In short: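 HUVEC, 3C stimulation; 24 h compound exposure; IL-8 read by ELISA; gain or loss of signal fitted relative to DMSO control.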

[11] = read-out: Monokine induced gamma interferon (MIG), CXCL9 (gene 4283); assay: BSK_3C_MIG: BioMAP Diversity Plus: 3C Assay for Monokine induced gamma interferon (MIG) Biomarker Activity (AID 2283021); conditions: primary human endothelial cells (HUVEC); actives raise or lower the signal
In short: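 HUVEC, 3C system; 24 h chemical exposure; MIG by ELISA; bidirectional fit vs DMSO baseline.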

[12] = BSK_3C_SRB: Viability Assessment in the BioMAP Diversity Plus: 3C Assay (AID 2283023); conditions: primary human endothelial cells (HUVEC);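 note: cells read 24 h after compound dosing; fitted both ways against DMSO so a hit may be signal rise or drop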
In short: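 Overt cytotoxicity is gauged in parallel confluent HUVEC cultures by SRB total-protein staining at the time of biomarker measurement, 24 h after dosing. Gain or loss of signal is fitted versus DMSO.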

[13] = read-out: Matrix Metallopeptidase 1 (MMP1), MMP1 (gene 4312); assay: BSK_BE3C_MMP1: BioMAP Diversity Plus: BE3C Assay for Matrix Metallopeptidase 1 (MMP1) Biomarker Activity (AID 2283024); conditions: primary human bronchial epithelial cells; actives raise or lower the signal
In short: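 ELISA read-out of MMP1 in human lung bronchial epithelial primary cultures, 24 h post-dose; bidirectional curve fit vs DMSO baseline, gain or loss of signal scored.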

[14] = BSK_3C_Vis: BioMAP Diversity Plus: 3C Assay for Morphology Visualization (AID 2283025); conditions: primary human endothelial cells (HUVEC);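 note: fitted both ways so gain or loss versus DMSO counts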;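 for AC50: light microscopy image of cell morphology used as background control; cells imaged 24 h after dosing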
In short: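 HUVEC, 3C system; light microscopy of morphology at 24 h post-dose. Bidirectional fit vs DMSO baseline. Secondary readout, background-control function.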

[15] = read-out: Pselectin, SELP (gene 6403); assay: BSK_4H_Pselectin: BioMAP Diversity Plus: 4H Assay for Pselectin Biomarker Activity (AID 2283026); conditions: primary human endothelial cells (HUVEC); actives raise or lower the signal
In short: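 HUVEC, 24 h chemical exposure; P-selectin read by ELISA. Bidirectional curve fit vs DMSO baseline; gain or loss of signal scored.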

[16] = BSK_4H_SRB: Viability Assessment in the BioMAP Diversity Plus: 4H Assay (AID 2283027); conditions: primary human endothelial cells (HUVEC);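 note: cells exposed to compound for 24 h before staining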;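 for AC50: curves fitted both ways versus DMSO so AC50 may be loss or gain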
In short: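 HUVEC, 24 h post-dose; 10% TCA fix, 0.1% SRB stain, A560 nm. Total protein = overt cytotoxicity, parallel to biomarker read. Bidirectional fit vs DMSO baseline.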

[17] = BSK_BE3C_SRB: Viability Assessment in the BioMAP Diversity Plus: BE3C Assay (AID 2283028); conditions: primary human bronchial epithelial cells;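 note: measured 24 h after chemical dosing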
In short: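 SRB total-protein staining (0.1%, after TCA fixation) of chemically dosed human bronchial epithelial primary cells at 24 h; DMSO serves as the negative control for bidirectional curve fitting.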

[18] = read-out: Thrombomodulin, THBD (gene 7056); assay: BSK_3C_Thrombomodulin: BioMAP Diversity Plus: 3C Assay for Thrombomodulin Biomarker Activity (AID 2283029); conditions: primary human endothelial cells (HUVEC); actives raise or lower the signal
In short: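 HUVEC, 3C conditions; compound 24 h; thrombomodulin by ELISA; bidirectional curve fit vs DMSO baseline; parallel SRB total-protein staining for cytotoxicity.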

[19] = read-out: Urokinase-type plasminogen activator receptor (uPAR), PLAUR (gene 5329); assay: BSK_4H_uPAR: BioMAP Diversity Plus: 4H Assay for Urokinase-type plasminogen activator receptor (uPAR) Biomarker Activity (AID 2283030); conditions: primary human endothelial cells (HUVEC); actives raise or lower the signal
In short: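 Endpoint derived via bidirectional curve fitting against DMSO baseline; readout was ELISA detection of uPAR on umbilical vein endothelial cells at 24 h post-treatment, with SRB-stained parallel cultures assessing cytotoxicity.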

[20] = read-out: Vascular endothelial growth factor receptor 2 (Homo sapiens) (UniProt P35968); assay: BSK_4H_VEGFRII: BioMAP Diversity Plus: 4H Assay for Vascular endothelial growth factor receptor 2 (VEGFR2) Biomarker Activity (AID 2283031); conditions: primary human endothelial cells (HUVEC); actives raise or lower the signal
In short: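 In this multiplexed HUVEC system, biomarker ELISA was performed after 24 h chemical exposure. Parallel SRB staining (TCA fixation, 560 nm) tracked cytotoxicity; DMSO served as baseline.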

Measured: AC50

Sequence of E-selectin (Homo sapiens) (P16581 whole entry, looked up): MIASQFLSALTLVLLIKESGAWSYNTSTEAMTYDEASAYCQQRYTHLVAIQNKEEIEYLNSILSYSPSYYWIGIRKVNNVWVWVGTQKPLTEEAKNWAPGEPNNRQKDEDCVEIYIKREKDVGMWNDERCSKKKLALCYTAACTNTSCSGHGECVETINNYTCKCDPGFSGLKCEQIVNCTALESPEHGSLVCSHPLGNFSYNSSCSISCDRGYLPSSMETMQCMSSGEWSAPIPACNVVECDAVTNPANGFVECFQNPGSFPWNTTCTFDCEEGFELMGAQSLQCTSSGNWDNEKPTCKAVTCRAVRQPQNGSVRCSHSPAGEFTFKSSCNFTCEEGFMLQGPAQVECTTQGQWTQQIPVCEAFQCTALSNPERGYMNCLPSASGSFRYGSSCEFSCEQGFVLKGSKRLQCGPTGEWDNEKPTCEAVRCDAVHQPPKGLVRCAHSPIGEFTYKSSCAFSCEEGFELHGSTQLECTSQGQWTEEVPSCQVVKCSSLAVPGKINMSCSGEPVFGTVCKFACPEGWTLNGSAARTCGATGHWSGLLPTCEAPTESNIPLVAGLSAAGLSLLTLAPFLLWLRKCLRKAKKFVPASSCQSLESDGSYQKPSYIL

c1cnc2c(c1)ccc1cccnc12
active: [3] 26.6 µM
inactive: [1] | [2] | [3] | [4]

c1ccc2c(c1)CCC2
inactive: [1]

CC(C)C=O
inactive: [1] | [3]
active: [2] 100 µM

Clc1ccc2c(Cl)ccnc2c1
inactive: [1] | [2] | [3]

CCc1ccccc1O
inactive: [1] | [2] | [3]

FC(F)=C(F)C(F)(F)C(F)(F)C(F)(F)C(F)F
inactive: [1]

CCOC(=O)CN[C@@H](C(=O)N1CC[C@H]1C(=O)NCc1ccc(/C(N)=N/O)cc1)C1CCCCC1
active: [2] 1.42 µM
inactive: all other assays above

CCCCCCCCCCCC(=O)O
inactive: [1] | [2] | [3]

CC(C)(C)c1ccc(O)c(O)c1
inactive: [1] | [2] | [3] | [7] | [10] | [11] | [4] | [13] | [17] | [18] | [19] | [20]
active: [2] 38.8 µM and 44.5 µM and 27.8 µM | [3] 34.1 µM | [5] 3.97 µM | [6] 20 µM | [8] 5.58 µM | [9] 5.3 µM | [12] 5.42 µM | [14] 8.8 µM | [15] 20 µM | [16] 5.52 µM

O=P(O)(O)CCC(F)(F)C(F)(F)C(F)(F)C(F)(F)C(F)(F)C(F)(F)C(F)(F)C(F)(F)F
active: [12] 47 µM | [13] 11.5 µM | [16] 42.7 µM
inactive: [1] | [2] | [3] | [5] | [6] | [7] | [8] | [9] | [10] | [11] | [4] | [12] | [13] | [15] | [16] | [17] | [18] | [19] | [20]
